From PubChem BioAssay AID1053173 (Broad Institute, 2014)
Among all 1,500 compounds or so, about 390 (26%) were called active. How the calls were made is not given here. These entries were drawn from the full list. Results with a measured potency or affinity are listed apart.

target: Histone-lysine N-methyltransferase NSD2 (Homo sapiens) (UniProt O96028); experiment: blockers of NSD2 H4 peptide methylation – biochemical, AlphaScreen, cherry-picked samples, dose response (AID 1053173); conditions: 120 min; series mostly up to 10 µM; activity change, negative = inhibition: at the top concentration;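 further: 0% = neutral control wells and -100% = positive control wells on each plate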
Sequence (O96028 whole entry, looked up): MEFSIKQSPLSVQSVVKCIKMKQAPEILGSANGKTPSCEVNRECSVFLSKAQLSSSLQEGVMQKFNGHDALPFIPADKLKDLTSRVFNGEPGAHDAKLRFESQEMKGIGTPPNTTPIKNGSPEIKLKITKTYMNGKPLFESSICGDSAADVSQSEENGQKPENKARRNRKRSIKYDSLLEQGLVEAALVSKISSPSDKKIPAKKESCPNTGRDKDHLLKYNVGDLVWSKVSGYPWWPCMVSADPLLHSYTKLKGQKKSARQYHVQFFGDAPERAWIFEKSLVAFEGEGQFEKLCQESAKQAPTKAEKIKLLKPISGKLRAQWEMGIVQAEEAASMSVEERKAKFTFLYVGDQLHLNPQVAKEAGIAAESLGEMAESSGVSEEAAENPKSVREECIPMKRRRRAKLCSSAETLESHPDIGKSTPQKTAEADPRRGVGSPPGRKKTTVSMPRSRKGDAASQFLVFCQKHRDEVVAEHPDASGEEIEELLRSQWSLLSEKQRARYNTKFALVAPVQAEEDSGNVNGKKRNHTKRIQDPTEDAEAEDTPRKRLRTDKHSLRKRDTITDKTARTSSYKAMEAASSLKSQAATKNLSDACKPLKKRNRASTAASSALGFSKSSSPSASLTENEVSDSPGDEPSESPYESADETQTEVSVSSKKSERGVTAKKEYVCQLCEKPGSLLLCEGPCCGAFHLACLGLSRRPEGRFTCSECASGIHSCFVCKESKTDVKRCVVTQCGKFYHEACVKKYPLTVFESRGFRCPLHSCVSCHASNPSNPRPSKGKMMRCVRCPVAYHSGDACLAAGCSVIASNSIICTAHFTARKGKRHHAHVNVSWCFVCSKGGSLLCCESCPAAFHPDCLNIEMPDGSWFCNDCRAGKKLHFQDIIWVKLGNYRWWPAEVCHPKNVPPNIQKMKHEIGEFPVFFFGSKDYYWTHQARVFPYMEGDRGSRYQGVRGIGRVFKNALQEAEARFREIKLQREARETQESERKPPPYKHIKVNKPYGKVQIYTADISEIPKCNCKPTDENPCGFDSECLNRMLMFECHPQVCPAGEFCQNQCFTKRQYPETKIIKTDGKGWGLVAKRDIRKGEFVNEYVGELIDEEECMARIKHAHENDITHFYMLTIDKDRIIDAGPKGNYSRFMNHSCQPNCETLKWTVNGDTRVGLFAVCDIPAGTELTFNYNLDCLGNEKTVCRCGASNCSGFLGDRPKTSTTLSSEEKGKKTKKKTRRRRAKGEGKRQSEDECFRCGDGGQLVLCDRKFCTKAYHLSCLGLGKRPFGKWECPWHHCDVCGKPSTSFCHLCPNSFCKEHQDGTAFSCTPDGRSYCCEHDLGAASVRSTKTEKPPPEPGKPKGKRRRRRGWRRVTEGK

Activity change, negative = inhibition, inactive:
Cc1cccc2c(N=NC(=O)c3ccc(NS(=O)(=O)c4cccs4)cc3)c(O)[nH]c12 -5.5%, Cc1cc(S(=O)(=O)NCc2cccnc2)ccc1F -2.37%, O=C(COc1ncnc2c(Cl)cc(Cl)cc12)N1CCCCC1 -0.554%, Cn1ncc2c(Nc3cccc4ccccc34)ncnc21 2.95%, O=C(NCCN1CCOCC1)NC1(C(F)(F)F)Oc2ccccc2O1 -0.91%, CCCCc1ccc(NC(=O)CSc2nc(=O)n(CCN(CC)CC)c3c2CCCC3)cc1 -5.12%, Cc1cc(SCC(=O)Nc2cccnc2Cl)nc2ccccc12 0.285%, COc1ccc(C(=O)Nn2c(SCC(=O)c3ccc(Cl)cc3)nc3ccccc3c2=O)cc1 -2.62%, Cc1ccc(-c2cc(C(=O)N/N=C/c3ccccc3)n[nH]2)o1 -1.55%, Cc1cc(=O)[nH]c(N/N=C/c2c(C)nn(-c3ccccc3Cl)c2Cl)n1 -1.01%, Cc1ccc(O)c(NC(=O)c2cc3nc4c(c(C(F)(F)F)n3n2)CCc2ccccc2-4)c1 -1.53%, O=C(Nc1cc(F)ccc1F)N1CCN(c2ccnc3cc(Cl)ccc23)CC1 -0.162%, COc1ccc(C(=O)C(OC(=O)c2ccc(C)c(NC(C)=O)c2)c2ccccc2)cc1 (stereo not drawn) -3.15%, COCCN(C(=O)CNC(=O)c1ccco1)C(C(=O)NC1CCCC1)c1ccc(OC)cc1 (stereo not drawn) 0.585%, CC1(C)NC(=O)N(CCCOc2ccccc2Br)C1=O -1.93%, CCOc1cc(NC2CS(=O)(=O)CC2O)c(OCC)cc1NC(=O)c1ccccc1 (stereo not drawn) -10.2%, Cc1ccc(N2C(=O)N(CC(=O)Nc3cccc([N+](=O)[O-])c3C)C(=O)C2C)cc1 (stereo not drawn) -2.74%, Cc1ccc(NC(=O)CCn2c(=O)oc3ccccc32)cc1 1.97%, CC1CCN(CCC(=O)Nc2ccccc2)CC1 -1.04%, CNS(=O)(=O)c1cc(NC(=O)CCCNC(=O)c2ccc(Cl)cc2)ccc1C -3.69%, O=C(CC(=O)Nc1ccc(Cl)cc1)N/N=C\c1cccc(F)c1 7.1%, Cc1ccc(NC(=O)CCC(=O)OCC(F)(F)C(F)F)cc1 -4.16%, O=C(NNC(=O)c1ccc(NC(=O)C2CC2)cc1)c1ccc(F)cc1 -4.45%, CC1CCCCC12NC(=O)N(CC(=O)NC(=O)NCc1ccco1)C2=O (stereo not drawn) 5.2%, COc1cccc(CNC(=S)Nc2ccc(Cl)cc2C)c1 2.1%, O=[N+]([O-])c1ccccc1-c1ccc(C(=S)N2CCCC2)o1 -6.85%, Cn1cc(-c2ccccc2C(N)=O)c(=O)c2ccccc21 -1.88%, CC1CCCC(NC(=O)COC(=O)c2c[nH]c(=O)[nH]c2=O)C1C (stereo not drawn) -1.68%, O=C(OCc1cnc(Cl)s1)c1cccs1 -1.1%, Cc1ccc(N2CS(=O)(=O)/C(=C/N(C)C)C2=O)cc1 5.06%, Cn1c(CSCc2ccccc2)nnc1SCC(=O)Nc1nccs1 0.187%, O=C(CC1C(=O)N(c2ccccc2)C(=S)N1c1ccccc1)c1ccc(Br)cc1 (stereo not drawn) -0.56%, CCn1c(O)c(/C=N/n2cnnc2)sc1=S 0.542%, CCOc1ccc(-c2nnc(SCc3nc4ccccc4[nH]3)n2N)cc1 -2.78%, CCOC(=O)C(Oc1ccc2c(-c3ccc(OC)cc3)cc(=O)oc2c1C)c1ccccc1 (stereo not drawn) -0.617%, CCOC(=O)c1c(C#N)c(SCC(=O)Nc2ccc(OC)cc2)nc2c1CN(CC)CC2 -3.26%, COc1ccc(OCCSc2nnc(CCNC(=O)c3ccc(Cl)c(Cl)c3)n2C)cc1 1.83%, COc1cccc(CN2C(=O)C(C)N(C(=O)c3c(F)cccc3F)c3ccccc32)c1 (stereo not drawn) -4.93%, CN1CCN(c2ccc(S(=O)(=O)N3CCOCC3)cc2NC(=O)COc2ccc(F)cc2Cl)CC1 -1.77%, COc1ccc(C2C(C(=O)/C=C/c3ccco3)=C(O)C(=O)N2CCN2CCOCC2)cc1OC (stereo not drawn) 2.35%, COc1ccc(CCNC(=O)Nc2ccc3c(c2)c(=O)n(C)n3CC=C(C)C)cc1OC 1.5%, CCc1nnc(NC(=O)c2ccc3ccccc3n2)s1 -0.466%, CCc1nnc(NC(=O)c2ccc(COc3ccccc3)o2)s1 0.577%, CCC1(c2ccc(F)cc2)NC(=O)N(CC(=O)N(CCC#N)c2ccccc2)C1=O (stereo not drawn) -0.318%, Cc1ccc(S(=O)(=O)N(C)C)cc1NC(=O)/C=C/c1cccs1 1.54%, CC1(C)Cc2sc3c(=O)[nH]c(=S)[nH]c3c2CO1 1.02%, CCOc1ccc(N2CC(C(=O)NCCc3c[nH]c4ccc(OC)cc34)CC2=O)cc1 (stereo not drawn) 0.809%, Cc1ccc(NC(=O)Cn2nnc(C(=O)NCc3ccccc3)c2N)cc1C -0.362%, Cc1cc(C(=O)COC(=O)c2ccc([N+](=O)[O-])o2)c(C)n1CC1CCCO1 (stereo not drawn) -9.09%, COc1ccc(C(c2c(C)[nH]n(-c3ccccc3)c2=O)c2c(C)[nH]n(-c3ccccc3)c2=O)cc1OC -9%, C/C(CC(=O)Nc1ccccn1)=N\NC(=O)C(=O)Nc1cccc(Cl)c1C -0.689%, COCCN(C(=O)CCC(=O)Nc1ccccn1)C(C(=O)NC(C)C)c1ccc(C)cc1 (stereo not drawn) -2.62%, Cc1[nH]n(-c2ccccc2)c(=O)c1C(C[N+](=O)[O-])c1ccc(F)cc1 (stereo not drawn) 1.48%, Cc1ccc(C(C[N+](=O)[O-])c2c(C)[nH]n(-c3ccccc3)c2=O)cc1 (stereo not drawn) -2.59%, CCN(CC)C(=O)COC(=O)C1=NN(c2cc(C)ccc2C)C(=O)CC1 -3.17%, COC(=O)CCCC(=O)NC1CC(C)(C)Cc2c1cnn2-c1ccc(C)cc1 (stereo not drawn) -0.494%, Cc1cccc(-c2nnc(SCC(=O)c3ccc(O)cc3O)n2C)c1 0.938%, C=CCn1c(SCc2ccc(C#N)cc2)nnc1-c1ccc(C)cc1 -2.38%, C=CCn1c(SCC(=O)N2CCN(c3ccccc3)CC2)nnc1-c1ccco1 -4.63%, CN(C)c1cccc2c1c(NC(=O)Nc1ccccc1)nn2C -5.26%, O=C(c1ccc2c(c1)OCO2)C1CCCN(Cc2ccc3cccc(F)c3n2)C1 (stereo not drawn) -1.24%, CCNc1ccccc(C(=O)/C=C/c2ccc3c(c2)OCO3)c1=O -2.99%, CC(Cc1c[nH]c2ccccc12)C(=O)NCc1ccco1 (stereo not drawn) -7.92%, CCOC(=O)N1CCN(C2=Nc3cccc4cccc2c34)CC1 0.355%, CSc1ncccc1C(=O)Nc1nc2c(C)cccc2s1 4.37%, Nc1ncnc(NCc2ccccc2)c1[N+](=O)[O-] 0.484%, COc1ccc(COc2ncnc3ccc(Br)cc23)cc1F 1.25%, COc1ccc(CCNC(=O)C2CCN(C(=O)c3ccccc3C)CC2)cc1 0.092%, Cc1cccc(N(CC(=O)NC(C)(C)C)C(=O)CS(=O)CC(=O)Nc2ccc3c(c2)OCO3)c1 (stereo not drawn) 0.013%, CC(=O)N1CCN(Cc2nc3cc(NC(=O)Cn4nc(C)c5ccccc5c4=O)ccc3n2C)CC1 1.58%, [O-][n+]1cccc2c(Br)cc(Br)c(O)c21 -3.88%, OC(COc1ccc2ccccc2c1Cl)CN1CCOCC1 (stereo not drawn) -1.1%, CCCCN(CC)CCNC(=O)CN(C)S(=O)(=O)c1ccc2c(c1)c(=O)n(C)c(=O)n2C -9.9%, Cc1ccc(C(=O)Nc2ccc(CC(=O)O)cc2)o1 -1.83%, CCCc1cc(Nc2ccccc2C)n2ncnc2n1 6.66%, N#Cc1c(SCC(=O)OCc2ccccc2)nsc1SCC(=O)OCc1ccccc1 -2.54%, Cc1cc(Cl)ccc1OCCCC(=O)N1CCOCC1 1.3%, CCN(CC)Cc1c(O)c(Cl)cc2c(C)cc(=O)oc12 -7.42%, O=S(=O)(c1ccc(-c2nnco2)cc1)N1CCCCC1 -4.33%, O=C(c1ccc(N2CCOCC2)c([N+](=O)[O-])c1)N1CCN(Cc2ccccc2)CC1 -3.51%, O=C(CSc1nnc2ccccn12)NNC(=O)c1ccc([N+](=O)[O-])cc1 -0.222%, O=C1CC(N2CCOCC2)=NN1c1ccc([N+](=O)[O-])cc1 -2.73%, c1cc(-c2ccoc2)n2ccnc2c1 -3.71%, CCN1C(=O)c2ccccc2S(=O)(=O)c2ccc(C(=O)NC(C)C)cc21 -0.906%, CC1CN(Cc2c(O)ccc3c(=O)c(-c4ccccc4Cl)coc23)CC(C)O1 (stereo not drawn) 0.635%, CCCCN1C(=O)C(=Nc2cccc3cnccc23)c2ccccc21 -3.19%, CN(C)CCNc1nc(-c2ccco2)c2c(c1C#N)CC(C)(C)OC2 -1.66%, COc1ccc(C2CC(c3ccc(Cl)cc3)=NN2C(C)=O)cc1 (stereo not drawn) -1.06%, Cc1ccnc(N2CCC(C(=O)NC3CCCCCC3)CC2)n1 -2.18%, NC(=O)c1[nH]cnc1N=NN(CCO)Cc1ccccc1 0.49%, CC(Oc1ccc(Cl)cc1Cl)C(=O)NC(Cc1ccccc1)C(=O)O (stereo not drawn) 4.79%, CS(=O)(=O)N(CC(=O)NCc1ccc2c(c1)OCO2)c1cccc(Cl)c1 0.858%, O=C(NCc1cccnc1)c1ccc2c(c1)OCO2 -4.15%, C=CCOc1ccc(NC(=O)C2CC(=O)N(C(C)C)C2)cc1 (stereo not drawn) -0.242%, Oc1cccc(C=NCc2ccccc2)c1 1.51%, Oc1ccc(NCc2cccc(OCc3ccc(F)cc3)c2)cc1 -5.89%, Cc1cccc(C(=O)NCC(=O)OCc2nnc(-c3ccccc3)o2)c1 0.7%, COc1ccccc1NC(=O)C(C)OC(=O)CCNS(=O)(=O)c1cccc(C(F)(F)F)c1 (stereo not drawn) 1.15%, O=C(NCc1ccco1)c1nc(-c2ccccc2)n(-c2ccccc2)n1 -2.2%, CCOc1cc(N2CCOCC2)c(OCC)cc1NC(C)C(=O)N1CCN(CC)CC1 (stereo not drawn) -1.64%, CCCC(=O)c1ccc(O)cc1O 0.614%, Cc1nc(COC(=O)c2cc(O)c3ccccc3c2O)cs1 -1.16%, COCCN1CC(=O)N2C(c3cccc(C)c3)c3[nH]c4ccccc4c3C[C@H]2C1=O (stereo partly drawn) -2.11%, COc1ccc(C2CC(=O)c3c(C)nc(N4CCN(c5ccccc5)CC4)nc3C2)cc1 (stereo not drawn) 0.827%, CCOCCCNC(=O)Cn1cc2c(n1)-c1c(oc(C(=O)N3CCCC3)c1C)CC2 0.254%, O=C(NC1CCCC1)c1cc(-c2ccc(Cl)cc2Cl)on1 -3.59%, CC1CN(C(=O)COC(=O)/C=C/c2ccccc2)CC(C)O1 (stereo not drawn) -1.51%, Cc1cccc(OCCn2c(=S)[nH]c3ccccc32)c1 -3.36%
